# Laboratory results: PubChem BioAssay AID588334 (Broad Institute, 2011)
# Screen size: about 300,000 compounds; about 2,300 (0.77%) were called active. The entries come from a sample that favours actives as a whole. Unmarked numbers belong to inactive results.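 The calls were made as follows: active = mean activation of at least 80% with every replicate also reaching 80%; inconclusive = mean reaches 80% but some replicate falls short; inactive = the rest.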
# Test: activators of MITF-driven TRPM1 promoter reporter, primary screen, cell-based, SK-MEL-5, luciferase, single point (AID 588334);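 also: 0% = neutral control wells and 100% = parthenolide positive control wells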
# Settings: SK-MEL-5 TRPM1-promoter luciferase, 24 h; at 12.5 µM; active compounds read high; % of positive control, neutral wells = 0
row,SMILES,activation
1,Brc1ccc(-c2nnc(-c3ccccc3)o2)o1,48.3%
2,NC(=O)c1ncn([C@@H]2O[C@H](CNCc3cnc(N4CCOCC4)s3)[C@@H](O)[C@H]2O)n1,-0.075%
3,O=C(Nc1nnc(C2CC2)s1)c1cc(Cl)sc1Cl,6.39%
4,CSCCC(NC(=O)c1ccccc1)C(=O)N1CCN(Cc2ccc(Cl)cc2)CC1 (stereo not drawn),-8.56%
5,S=C(NCc1ccc(Cl)cc1)NC1CCCCC1,-7.01%
6,O=C(CSc1ccc(-c2ccco2)nn1)Nc1cccc(F)c1,13.2%
7,CC(C)c1ccc(/C=C/C(=O)NNC(=O)c2cccnc2)cc1,9.02%
8,COc1ccc(CC(=O)N[C@@H]2c3cc(OC)c(OC)cc3C[C@H]2OCc2ccccc2)cc1,-0.621%
9,COc1ccc(CN2CCN(C(=O)c3cc(C4CC4)nn3-c3ccccc3)CC2)cc1F,-1.05%
10,COc1ccc(S(=O)(=O)N(C)C)cc1NC(=O)CSc1ncccn1,0.656%
11,CSCCC1NC(=O)N(CC(=O)Nc2cccc(S(=O)(=O)N3CCCCCC3)c2)C1=O (stereo not drawn),11.8%
12,O=C(NN=Cc1ccccc1O)NN=Cc1ccccc1O,-21.8%
13,COc1ccc(-c2nc3cc(C)ccn3c2NC2CCCCC2)cc1SC1CCCCC1,7.59%
14,CN[C@H](C(=O)NC[C@H]1O[C@@H](n2cnc3c(N)ncnc32)[C@H](O)[C@@H]1O)[C@@H](C)OCc1ccccc1,17%
15,CSc1ccccc1NC(=O)c1ccc2c(c1)CCN2S(C)(=O)=O,25.3%
16,CC(=O)Nc1ccc(-c2csc(NC(=O)Nc3ccccc3)n2)cc1,-48.4%
17,COc1ccc2c(c1)CCc1c(C(=O)N3CCc4ccccc4C3)noc1-2,18.4%
18,CC(C)CNC(=S)NC(=O)c1ccc(Cl)cc1,112% (active)
19,C=CCNc1cnn(-c2ccc(C)cc2)c(=O)c1Cl,108% (active)
20,Cc1cccc(OC(=O)c2sc3ncn(C)c(=O)c3c2C)c1,93.6% (active)
21,COC(=O)[C@@H]1CCCN1C(=O)c1cc(COc2cccc3cccnc23)on1,-6.69%
22,COC(=O)c1ccc(NCC(=O)c2ccccc2)cc1,146% (active)
23,COc1ccc(CNc2nc(NCc3ccc(OC)cc3)c3ncn(C4CCCC4)c3n2)cc1,-22%
24,CC/C(=C\c1ccc(Cl)cc1)c1ccncc1,-3.21%
25,O=C(CN1CCN(c2ccccn2)CC1)N1CCc2ccccc21,19.8%
26,O=C(NC1=NCCS1)c1ccc(Cl)s1,121% (active)

row,SMILES,activation
1,CC(C)c1ccc(C=NNc2ccc([N+](=O)[O-])cn2)cc1,16.4%
2,O=C(OCc1ccccc1F)c1ccc2c(c1)OCCO2,126% (active)
3,O=[N+]([O-])c1cccc(C2=NCCS2)c1,-11.6%
4,CCOc1ccc(/C=C(/C#N)c2nnc(N3CCOCC3)n2-c2ccccc2)cc1OC,-2.3%
5,N#CC(=C1SC=CS1)c1nc(-c2ccccc2)cs1,47.6%
6,COc1ccc(-c2nnc(SCc3cccnc3)o2)cc1,72%
7,Cc1ccc(NC(=O)Nc2ccc3oc(C)nc3c2)cc1,92.6% (active)
8,COc1ccc(CCNCc2c(-c3ccccc3)n(C)c3ccccc23)cc1,2.46%
9,CC(C)(C)OC(=O)C[C@@H]1C/C=C\C[C@@H](CC(=O)N(CCO)Cc2ccccc2)C(=O)N[C@H](Cc2ccccc2)COC1=O,8.13%
10,Cc1ccc(C(=O)Nc2nnc(-c3cccs3)s2)cc1C,87.8% (active)
11,O=S(=O)(O)c1cc2onnc2c2ccccc12,-3.61%
12,COC(=O)c1cc(NC(=O)C2C3C=CC(C3)C2C(=O)O)cc(C(=O)OC)c1 (stereo not drawn),14.6%
13,Nc1nnc(SCn2nnc3ccccc3c2=O)s1,-7.75%
14,Cc1nn(-c2ccccc2)c2c1C(c1cccc([N+](=O)[O-])c1)N(c1ccccc1)C(=O)N2 (stereo not drawn),-8.33%
15,Cc1ccccc1Nc1nc(-c2cccnc2)cs1,97.6% (active)
16,CC(C)Cn1cnc2c(SCc3ccc(Cl)cc3)nc(N)nc21,12.1%
17,c1cnc(Nc2nc(-c3ccc4ccccc4c3)cs2)nc1,103% (active)
18,COc1ccc(NC(=S)N2CCCC(CO)C2)c(OC)c1 (stereo not drawn),-5.46%
19,CCc1ccc(C(=O)COC(=O)c2ccco2)cc1,99.6% (active)
20,C[C@H](CO)N1C[C@H](C)[C@H](CN(C)CC2CC2)Oc2ccc(NC(=O)CCN3CCOCC3)cc2C1=O,4.29%
21,Cc1ccc2cc(/C=N/NC(=O)[C@@H]3CCCN3)c(Cl)nc2c1,19.1%
22,O=S(=O)(Cc1ccc(Cl)cc1Cl)c1ccc(Cl)cc1,16.2%
23,Cc1ccc(C(=O)NNC(=O)c2ccc3c(c2)OCCO3)cc1,109% (active)
24,CC1CCc2c(sc3nc4n(c(=O)c23)CCS4)C1 (stereo not drawn),73.6%
25,COC1=NC2=NCCN2C(OC)=N1,4.31%
26,COc1ccccc1-c1sc2ccccc2c1C#CC1(O)CCCCC1,5.32%

row,SMILES,activation
1,COC(=O)c1ccc(CNC(=O)Cn2cc(C)c(=O)[nH]c2=O)cc1,2.68%
2,NS(=O)(=O)c1ccc(CCNC(=O)c2ccc(Cl)c(S(=O)(=O)N3CCCCCC3)c2)cc1,-34.2%
3,O=C1NC[C@@H](c2ccccc2)OC(=O)[C@H](Cc2ccc(F)cc2)CC/C=C/C[C@H]1CC(=O)N(CCO)Cc1ccccc1,-2.43%
4,O=Cc1ccc(Oc2cccc(C(F)(F)F)c2)nc1,2.89%
5,Cc1nc2ccc(N)nc2nc1C,-1.9%
6,CCN(CC(=O)Nc1c(F)cccc1F)C(=O)Cc1cccs1,11.6%
7,FC(F)(F)c1ccc(-c2cccc3c2C2CC3CCN2Cc2ccccc2)cc1 (stereo not drawn),-0.65%
8,O=C(Cc1ccc(Cl)cc1)c1ccccc1,89.3% (active)
9,COc1cccc2[nH]c(C(=O)NCCc3ccccc3)cc12,110% (active)
10,CCc1c(Nc2ccccc2Cl)nc(N)[nH]c1=O,0.399%
11,CC(C)=CCc1ccc(O)c(=O)cc1C(C)C,-70.3%
12,Cc1ccc(NC(=O)COc2ccc(/C=N\NC(=O)c3cccnc3)cc2)cc1C,13.6%
13,COc1ccc(-c2ccc3c(c2)[C@@H]2C[C@H](N(C)S(=O)(=O)c4ccccc4)[C@H]([C@H](C)O)C(=O)N2CC3)cc1,-7.92%
14,O=C(c1ccc(CSc2ccccc2)cc1)N1CCCCCC1,61.5%
15,CCOc1ccccc1/C=N/Nc1nc2ccccc2o1,13.3%
16,CC[C@@H](C)[C@@H]1CN([C@@H](C)CN2CCC[C@H]2CN2C(N)=NC[C@H]2C(C)C)C(=N)N1CCc1ccc(Cl)c(Cl)c1,5.32%
17,Cc1ccnc(NC(=O)c2ccc(NC(=O)c3ccco3)cc2)c1,109% (active)
18,CCOC(=O)c1ccc(NC(=O)CNC(=O)c2ccco2)cc1,7.02%
19,CCN(CC)C(=O)[C@H]1C[C@H](CC(=O)NCC23CC4CC(CC(C4)C2)C3)C(=O)N2CCc3c([nH]c4cc(CCC(=O)N(C)C)ccc34)[C@]12C,-10.9%
20,O=C(N[C@H]1C/C=C\C(c2cccc(F)c2)N(Cc2ccccc2)C(=O)C1)OCC1c2ccccc2-c2ccccc21 (stereo partly drawn),20.8%
21,Cc1c(C(N)=O)sc2ncn(CCOc3ccccc3)c(=O)c12,17.3%
22,CCCCc1ccc(NC(=S)NCCCN2CCOCC2)cc1,13.8%
23,CS(=O)(=O)N1CCN(C(=O)Cc2ccccc2)CC1,-6.87%
24,C[C@]12c3[nH]c4ccc(Cl)cc4c3CCN1C(=O)[C@@H](CC(=O)NCCCn1ccnc1)C[C@@H]2C(=O)N1CCOCC1,13.5%
25,CN(C(=O)c1cccc(NC(=O)Cc2ccc(NC(=O)C3CCCN(C(=O)C4CC4)C3)cc2)c1)C1CC1 (stereo not drawn),-7.94%
26,COc1ccc(-c2csc(-c3cccs3)n2)cc1OC,56.3%
